# Screening data (PubChem)
# DT40 TDP1 no CPT: qHTS for Inhibitors of human tyrosyl-DNA phosphodiesterase 1 (TDP1): qHTS in cells in absence of CPT. DT40 Tdp1-/- hTDP1 cells, no CPT, ATP luminescence, 48 h. Potency, µM (series often up to 46.2 µM), inactives show at the top dose activity change, negative = growth inhibition, hits mostly inhibitors. 420,000 compounds, 15% hits; also: nearly all actives have a fitted effect of over 55% in size
#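 Chicken DT40 Tdp1-/- cells complemented with human TDP1, screened without camptothecin (DMSO vehicle only), 400 cells/well. Compounds pin-transferred, cells incubated at 37 °C for at least 48 hr. Growth read as ATP-dependent luminescence (CellTiter-Glo, 30 min at RT).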
# DT40 TDP1 CPT: DT40-hTDP1 cell growth loss with CPT; chicken DT40 Tdp1-/-;hTDP1 cells + 20 nM CPT, ATP luminescence, 48 h; Potency, µM (doses to about 46.2 µM), for inactives: at the highest dose activity change, negative = growth inhibition, hits mostly inhibitors; 420,000 compounds, 12% hits; AID 686979; also: nearly all actives have a fitted effect of over 55% in size
#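 Chicken DT40 Tdp1-/- cells stably complemented with human TDP1 were seeded at 400 cells/well in medium containing 20 nM camptothecin, exposed to pin-transferred compounds, and grown at 37 °C for at least 48 hr. Viability was read as ATP luminescence.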
# Gal4-VP16 FLuc: inhibits Gal4-VP16 luciferase reporter, ROR gamma counter-screen. AID 2546. Drosophila S2 Gal4-VP16 UAS-luciferase, luminescence, 20 h. 310,000 compounds, 3.5% hits. Potency, µM (series often up to 53.6 µM), for the others: at the highest dose activity, negative = inhibition, hits mostly inhibitors;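 also: Gal4-VP16 expression switched on by copper sulfate through the metallothionein promoter; nearly all actives have a fitted effect of over 50% in size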
# 12-LOX inh: ALOX12 (human) lipoxygenase inhibition. P18054. purified 12hLO, xylenol orange hydroperoxide absorbance. Potency, µM (top dose mostly 108 µM), inactives show top-dose activity change, negative = inhibition, hits mostly inhibitors. 580,000 compounds, 1.1% hits. AID 1671190
#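 Purified human 12hLO (150 nM final) in 25 mM Hepes, 0.01% Triton X-100, pH 7.0 was preincubated 15 min at room temperature with compound. Then 40 uM arachidonic acid was added, 30 min. Hydroperoxide was read by Fe-XO absorbance ratio 573/405 nm.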
# ELG1 DNA repair: inhibitors of ELG1-dependent DNA repair in HEK293T cells | HEK293T ELG1-luciferase reporter, luminescence, 16 h; DNA damage induced by 5-fluorouridine | Potency, µM (series often up to 46.1 µM), for inactives: at the top dose activity change, negative = inhibition, hits mostly inhibitors | 330,000 compounds, 2.3% hits; also: nearly all actives have a fitted effect of over 55% in size
#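 Overnight (16 hr) co-exposure of 2,000 cells/well to 5-fluorouridine and compound at 37 °C preceded detection. Luciferase was quantified via ONE-Glo luminescence; loss of signal denotes inhibition.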
# RORgamma inh: ROR gamma (mouse) transcription inhibition; Drosophila S2 Gal4-RORgamma UAS-luciferase reporter, 20 h; Potency, µM (doses to about 53.6 µM), for the others: at the top dose activity change, negative = inhibition, usual class: inhibitors; 310,000 compounds, 5.4% hits; P51450; also: nearly all actives have a fitted effect of over 60% in size
# Target sequence (P51450 whole entry, looked up, the tested form may be a part): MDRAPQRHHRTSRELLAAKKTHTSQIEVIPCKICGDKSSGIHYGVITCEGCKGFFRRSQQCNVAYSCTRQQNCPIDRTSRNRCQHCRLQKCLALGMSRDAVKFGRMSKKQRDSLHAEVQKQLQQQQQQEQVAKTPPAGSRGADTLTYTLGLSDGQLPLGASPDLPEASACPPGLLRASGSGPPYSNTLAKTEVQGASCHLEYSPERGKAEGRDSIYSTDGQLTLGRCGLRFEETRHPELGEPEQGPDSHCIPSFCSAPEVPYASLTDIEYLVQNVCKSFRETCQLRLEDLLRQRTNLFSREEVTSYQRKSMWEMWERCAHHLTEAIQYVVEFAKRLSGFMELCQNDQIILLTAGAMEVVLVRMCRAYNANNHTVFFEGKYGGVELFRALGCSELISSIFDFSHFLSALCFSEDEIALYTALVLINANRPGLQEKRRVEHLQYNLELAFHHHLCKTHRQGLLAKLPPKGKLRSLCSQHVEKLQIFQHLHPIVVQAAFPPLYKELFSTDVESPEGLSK
#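 Using a luciferase readout, inhibitors were identified by reduced reporter activity in Drosophila cells coexpressing a copper-inducible Gal4–ROR gamma fusion and UAS-driven Photinus luciferase, incubated 20 hr after 700 uM copper sulfate.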
# * hit, by the source's call; ? = inconclusive; nt = no result shown; [ ] = another dose, or the depositor's remark. A selection: hits, their analogues and other compounds. The true share with any hit is near 15%. Calls follow the shape of the dose curve; as a rule, active = well fitted curve in the direction sought with a large enough effect; inconclusive = small, poorly fitted or top-dose-only effect, or another doubt; inactive = no such curve, though single readings can be large; an effect the other way counts as inactive or inconclusive. % is scaled to controls: 0 for no effect and ±100 for the full control effect; potency is read from the fitted curve at half-maximal effect.
SMILES,DT40 TDP1 no CPT,DT40 TDP1 CPT,Gal4-VP16 FLuc,12-LOX inh,ELG1 DNA repair,RORgamma inh
CCN1CCN(C(=O)CCc2nc3ccccc3c(=O)[nH]2)CC1,-4%,?,0%,290%[57.4 µM],-15%,1%
c1ccc(Nc2nc(-c3cccc4ccccc34)cs2)cc1,nt,nt,nt,-23%,nt,nt
COc1ccc(CCNC(=O)Cn2c(C)c3cnn(-c4ccccc4)c(=O)c3c2C)cc1OC,-6%,-14%,nt,-14%,nt,nt
O=C(OCC(=O)N1CCOCC1)c1ccccc1-c1nc2ccccc2s1,nt,nt,nt,-13%,nt,nt
COc1ccc(NC(=O)C(=O)N2N=C(C(C)C)CC2(O)C(F)(F)F)cc1 (stereo not drawn),5µM*,5.8µM*,?,5%,-3%,7.9µM*
O=C(Nc1ccc(Br)cn1)c1cccc(C(=O)Nc2ccc(Br)cn2)c1,?,?,1.3µM*,-8%,?,?
O=S(=O)(Nc1ncccn1)c1ccc(NC(=S)NCCc2ccc(Cl)cc2)cc1,-28%,6%,-14%,?,2%,7%
CN(C)c1ccc(/C=N/N=C/c2ccccc2O)cc1,?,?,?,9%,?,7.9µM*
CC1(C)CC(=O)C2=C(C1)NC(SCC(=O)Nc1ccccc1)=C(C#N)C2c1ccco1 (stereo not drawn),?,?,-29%,-19%,?,?
CCOc1ccccc1Nc1cc(C)nc2nc(C)nn12,2%,9%,3%,5.6µM*,12%,-5%
Cc1cc(C)c2c(CC(=O)Nc3ccc(F)cc3)coc2c1,-30%,?,nt,?,nt,nt
N#C/C(=C(/O)c1ccc(F)cc1)c1nc2ccccc2s1,23µM*,18µM*,?,-3%,-7%,-22%
Cc1cc(C)c(S(=O)(=O)Nc2ccccc2-c2ccccc2)c(C)c1,21µM*,?,?,-16%,-4%,25%
COc1ccccc1N1CCN(C(c2ccccc2)c2nnnn2CCc2ccccc2)CC1 (stereo not drawn),18µM*,18µM*,-7%,?,?,?
Cn1c(=O)cnc2cnc(OCc3ccccc3)nc21,-1%,-2%,1%,?,nt,-8%
Cc1nc(-c2cccnc2)sc1C(=O)Nc1cccc(C(F)(F)F)c1,18µM*,?,-16%,-3%,?,?
COc1ccc(/C=C/C(=O)c2cc(C(=O)/C=C/c3ccc(OC)cc3)c(O)cc2O)cc1,11µM*,?,nt,nt,nt,nt
COc1ccc(CCNC(=O)CSc2cn(CCNC(=O)c3cccc(C(F)(F)F)c3)c3ccccc23)cc1OC,15µM*,21µM*,nt,0%,nt,nt
Cc1ccc(-c2n[nH]c(=S)c3ccccc23)cc1,?,?,2%,26%,-8%,31%
CC(C)(CNC(=O)NCC1CCCC1)C(N)=O,nt,nt,nt,7%,nt,nt
CCc1nc2c(OCc3ccc(F)cc3)cccn2c1N(C)C(=O)COc1ccccc1,?,21µM*,nt,12%,nt,nt
Fc1ccc(NC(=S)N/N=C/c2ccc(F)c(F)c2)c(F)c1,0%,-13%,2.5µM*,5%,8%,1.1µM*
COC(=O)C1Cc2ccccc2CN1C(=O)CCl (stereo not drawn),15µM*,15µM*,-24%,-10%,?,-31%
CCOc1ccc(CCNC(=O)c2ccc3c(c2)N(Cc2ccc(C)cc2)CCS3)cc1,?,18µM*,nt,-14%,nt,nt
Cc1ccc(C(=O)N/N=C\c2cccs2)cn1,-7%,-7%,?,8%,?,?
SMILES,DT40 TDP1 no CPT,DT40 TDP1 CPT,Gal4-VP16 FLuc,12-LOX inh,ELG1 DNA repair,RORgamma inh
CCC/C=N/NC(=O)c1ccccc1O,0%,23%,-81%,0%,14%,10µM*
C#Cc1cccc(NC(=O)c2nccnc2N)c1,nt,nt,nt,-6%,nt,nt
FC(F)Oc1ccccc1/C=N/n1cnc2ccccc21,18µM*,?,?,1%,?,?
C(#Cc1ccc(C#CCN2CCCC2)cc1)CN1CCCC1,21µM*,?,0%[0.365 µM],17%,19%,-39%
CCc1ccc(NC(=O)CSc2nc3n[nH]c(C)c3c(=N)n2-c2ccccc2C)cc1,?,?,nt,-10%,nt,nt
O=C(NCCc1ccc(Cl)cc1)c1nc(-c2cccc(F)c2)c2cnccn12,nt,nt,nt,51%,nt,nt
Cc1scc(-c2n[nH]c(=S)n2C(C)c2ccccc2)c1C (stereo not drawn),16µM*,?,7.1µM*,?,-1%,4µM*
O=C(CSc1nnc2sc3ccccc3n12)c1ccco1,-12%,-2%,-3%[0.365 µM],-23%,?,?
CCOc1cc(=O)n2c(c1C(=O)Nc1ccc(Br)cc1)CCCC2,nt,nt,nt,17%,nt,nt
O=C(NCc1cccc(Cl)c1)NCc1noc2ccccc12,16µM*,?,nt,4%,nt,nt
O=C(NCCCO)C1CC(=O)N(c2n[nH]c3cc(Br)ccc23)C1 (stereo not drawn),nt,nt,nt,9%,nt,nt
CNC[C@@H]1OCc2ccccc2-c2c(n(C)c3ccccc23)C(=O)N([C@H](C)CO)C[C@@H]1C,18µM*,?,nt,?,nt,nt
O=C(c1cccnc1)N1CCCCC1c1noc(COc2ccc(F)cc2)n1 (stereo not drawn),nt,nt,nt,29%,nt,nt
Nc1c(-c2ccc(Cl)cc2)cnn1-c1ccccc1,-8%,-29%,4%,nt,?,-27%
O=[N+]([O-])c1nn(-c2ccc3c(c2)OCCO3)n(O)c1=NCc1ccccc1Cl,?,-28%,0%,3%,?,-16%
